Pol eta inh – inhibitors of human DNA polymerase eta | Q9Y253 | recombinant Pol eta, fluorescent DNA replication assay | Potency, µM (series often up to 114 µM), for the others: at the highest dose activity change, negative = inhibition, most hits filed as inhibitors | 1.2% of 390,000 active | AID 588591; further: potency means the concentration at half of the fitted maximal effect; on the % scale 0 is the no-effect control and ±100 the full control effect
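Fluorescent replication assay: 50 nM final substrate added after a 15 min room-temperature compound preincubation with 10 nM enzyme. Signal taken at 0 min and again at 10 min.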
POLI inh – inhibitors of human DNA polymerase iota; Pol iota fluorescent replication assay, 10 min; AID 588590; Q9UNA4; 1% of 390,000 active; Potency, µM (series often up to 115 µM), for inactives: top-dose activity, negative = inhibition, most hits filed as inhibitors; further: potency means the concentration at half of the fitted maximal effect
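Pol iota at 10 nM preincubated 15 min with compounds at room temperature; reaction started with fluorescent substrate, 50 nM final. Fluorescence read kinetically at 0 and 10 min; buffer-only wells as negative control.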
Pol beta inh-1 – DNA polymerase beta (human) inhibition | 1.3% of 340,000 active | Potency, µM (series often up to 114 µM), without a hit: at the highest dose activity change, negative = inhibition, hits mostly inhibitors | Pol beta primer extension/strand displacement, fluorescence kinetic | AID 485314; further: potency means the concentration at half of the fitted maximal effect; on the % scale 0 is the no-effect control and ±100 the full control effect
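Human Pol beta at 10 nM; strand-displacement substrate 50 nM final. Compound exposure 15 min at room temperature before start, reaction 10 min at room temperature.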
POLK inh – DNA polymerase kappa (human) inhibition. Q9UBT6. purified Pol kappa, fluorescent DNA synthesis assay, 10 min. 0.53% of 400,000 active. Potency, µM (top dose mostly 107 µM), for the others: at the top dose activity, negative = inhibition, hits mostly inhibitors. AID 588579; further: potency means the concentration at half of the fitted maximal effect; on the % scale 0 is the no-effect control and ±100 the full control effect
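First, compounds were pin-transferred onto 10 nM Pol kappa. After 15 min at room temperature, substrate was added to 50 nM final. Fluorescence was then measured kinetically at 0 and 10 min.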
FEN1 inhibitor – human FEN1 inhibition; P39748; Recombinant FEN1 flap cleavage, fluorescence, 15 min; Potency, µM (series often up to 114 µM), inactives show top-dose activity change, negative = inhibition, actives largely listed as inhibitors; 0.35% of 390,000 active; further: potency means the concentration at half of the fitted maximal effect; on the % scale 0 is the no-effect control and ±100 the full control effect; nearly all actives have a fitted effect of over 65% in size
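Enzyme 10 nM, 15 min RT preincubation with compound; start with substrate 50 nM final; reads at 0 and 15 min; qHTS titration, four-parameter Hill fit.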
WRN helicase inh – blocks human WRN helicase; Q14191; 0.46% of 360,000 active; WRN helicase unwinding, fluorescent forked duplex, kinetic; Potency, µM (series often up to 114 µM), without a hit: top-dose activity change, negative = inhibition, hits mostly inhibitors; further: potency means the concentration at half of the fitted maximal effect; on the % scale 0 is the no-effect control and ±100 the full control effect; nearly all actives have a fitted effect of over 55% in size
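WRN at 20 nM final preincubated with compound 15 min at room temperature; reaction started with 100 nM fluorophore/quencher forked duplex oligonucleotide and 2 mM ATP final. Unwinding followed kinetically by red fluorescence (ex 525, em 598 nm).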
Pol beta inh-2 – Inhibitors of human DNA polymerase beta, hit validation | shares compounds with Pol beta inh-1 | Pol beta primer extension/strand displacement, fluorescence kinetic | Potency, µM, actives largely listed as inhibitors | 87% of 250 active; calls by dose curve; further: potency means the concentration at half of the fitted maximal effect
Klenow counter – counter-screen for DNA polymerase beta inhibitors: Klenow fragment inhibition. shares compounds with Pol beta inh-1. Klenow exo- polymerase counter-screen, fluorescent DNA substrate. activity change, negative = inhibition, % at 57.1 µM. 250 tested, under 10 active
HIV RT inh – HIV-1 RT inhibition, pol beta selectivity check. HIV-1 RT polymerase activity, counter-screen. shares compounds with Pol beta inh-1. activity % (negative = inhibition, positive = activation), % at 57.1 µM. 250 tested, under 10 active
POLB valid – validation of human DNA polymerase beta inhibitors | shares compounds with Pol beta inh-1 | radiolabeled primer extension gel assay, phosphorimager | inhibition, % at 10 µM | 91% of 110 active;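 active means inhibition at 10 µM of 30% or more; inconclusive means no clear call, values can overlap the other calls; inactive means inhibition at 10 µM under 30%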
* = called active by the depositor; u = inconclusive; x = not tested or not shown; [ ] = another dose, or the depositor's remark. The list is not random: actives were taken first. Their share in the collection is about 2.4%. Unless noted, the call rests on the fitted dose curve; in most records, active means well fitted curve in the direction sought with a large enough effect; inconclusive means small, poorly fitted or top-dose-only effect, or another doubt; inactive means no such curve, though single readings can be large; an effect the other way counts as inactive or inconclusive.

SMILES | Pol eta inh | POLI inh | Pol beta inh-1 | POLK inh | FEN1 inhibitor | WRN helicase inh | Pol beta inh-2 | Klenow counter | HIV RT inh | POLB valid
CSc1nc(NCc2ccco2)c2sc3nc(C(C)C)c4c(c3c2n1)CC(C)(C)OC4 | -14% | -4% | 15% | -16% | -6% | 6% | x | x | x | x
Cn1c(SCC(=O)Nc2ccc3nc(SCC(=O)N4CCCC4)sc3c2)nnc1-c1ccc(N)cc1 | u | 5.6µM* | 7.9µM* | 50µM* | -33% | u | 7.1* | 5 | 8 | x
CC(C)CN(C(=O)COC(=O)c1cc2c(s1)CCC2)C1CCS(=O)(=O)C1 (centres undefined) | 3.5µM* | 20µM* | 13µM* | 40µM* | u | u | 22* | 9 | 7 | x
Cc1cc2[nH]c(=O)c(=O)[nH]c2cc1S(=O)(=O)N1CCN(c2cccc(C)c2C)CC1 | u | u | 11µM* | u | 0% | u | 28* | -4 | 12 | 73*
O=Cc1coc2c(ccc3ccccc32)c1=O | x | x | 79µM* | x | x | x | x | x | x | x
OC[C@H]1O[C@@H](Oc2cc(O)cc(/C=C/c3ccc(O)cc3)c2)[C@H](O)[C@@H](O)[C@@H]1O | x | x | 20µM* | x | x | x | x | x | x | x
Cc1cc(C)n2nc(SCc3cc(=O)oc4cc(O)ccc34)nc2n1 | x | x | 13µM* | x | x | x | 22* | -27 | 14 | 84*
CCCC(=O)N(C)c1ccc(/C=C2\C=Cc3ccccc32)cc1 | x | 0% | x | -6% | -8% | x | x | x | x | x
O=C(Nc1cc(S(=O)(=O)Nc2ccc(Cl)cc2)ccc1O)c1ccc(S(=O)(=O)N2CCCCCC2)cc1 | u | u | 5.6µM* | -21% | -10% | u | 22* | -16 | 11 | 67*
COc1ccc(-c2nc3cnc(OC)nc3n(-c3ccccc3)c2=O)cc1 | x | x | x | 4%[60.1 µM] | x | x | x | x | x | x
COc1ccc([C@@H]2C=C(C(=O)O)O[C@H](OCCCCO)C2)cc1 | -19% | 24% | 15% | -4% | 14% | 3% | x | x | x | x
CCN(c1ccccc1)S(=O)(=O)c1ccc(Oc2ccc(-n3ccnc3)cc2)nc1 | 4% | 9% | 40µM* | -10% | -2% | -8% | x | x | x | x
COc1ccc2[nH]c(C)c(C(=O)CNc3nccs3)c2c1 | x | 33% | x | -9% | -5% | x | x | x | x | x
CCCc1nc2sc3ccccc3c(=O)c2c(=O)n1Cc1ccco1 | u | u | 50µM* | u | -4% | -22% | x | x | x | x
C=CCn1c(SCC(=O)NCC2CCCO2)nc2scc(-c3ccccc3)c2c1=O (centres undefined) | -13% | -1% | 2% | -5% | -2% | 4% | x | x | x | x
CC(=O)NN1C(=O)c2ccc(Oc3ccc4c(c3)C(=O)N(NC(C)=O)C4=O)cc2C1=O | x | x | 11µM* | x | x | x | x | x | x | x
CC(C)n1c(=S)[nH]c2scc(-c3cccs3)c2c1=O | 18µM* | 20µM* | 7.9µM* | u | -7% | -33% | 22* | 4 | 10 | 98*
O=C(O)c1ccc(-c2ccc(-c3ccccc3)cc2)s1 | x | x | 16µM* | x | x | x | 20* | -4 | 43 | x
N#CCCn1c(=O)cnc2cnc(OCc3ccccc3)nc21 | x | x | x | 0%[60.1 µM] | x | x | x | x | x | x
O=S(=O)(c1ccccc1)c1nnn2c1nc(N1CCN(c3ccccc3)CC1)c1cc(Cl)ccc12 | -11% | 25% | 7% | -8% | 15% | x | x | x | x | x
Cc1ccc(OCCCCn2nnc3sc4c(c3c2=O)CCCC4)cc1 | x | 6% | -2% | -9% | 2% | x | x | x | x | x
CC1Cc2ccccc2N1S(=O)(=O)c1cccc(C(=O)N2CC(=O)Nc3ccccc32)c1 (centres undefined) | -14% | 11% | 40µM* | -14% | -8% | -5% | x | x | x | x
O=C1NC(=S)N(C(=O)c2ccc(F)cc2)/C1=C/c1cccnc1 | -10% | u | u | -9% | -7% | u | x | x | x | x
Cc1cccc2c(=O)cc(CSc3ccccc3NC(=O)C(C)(C)C)[nH]c12 | -10% | -24% | -10% | -9%[60.1 µM] | 14% | x | x | x | x | x
N#Cc1c2nc3ccccc3nc2n2cc(NC(=O)c3ccc(F)cc3)ccc12 | 35µM* | u | 6.3µM* | u | u | 20µM* | 10* | -19 | 0 | x
SMILES | Pol eta inh | POLI inh | Pol beta inh-1 | POLK inh | FEN1 inhibitor | WRN helicase inh | Pol beta inh-2 | Klenow counter | HIV RT inh | POLB valid
COc1cc(/C=N/NC(=O)CC#N)cc(Br)c1O | -27% | 45µM* | 6% | -16% | -2% | -11% | x | x | x | x
CC(=O)N1c2ccc(S(=O)(=O)NCC3CCC(C(=O)NC(C)(C)C)CC3)cc2CC1C (centres undefined) | 12% | -1% | 61% | -3% | -3% | x | x | x | x | x
O=C(Nc1cccc([N+](=O)[O-])c1)c1cc2ccccc2cc1O | u | 45µM* | 18µM* | -27% | 5% | -22% | 28* | -8 | 27 | 98*
C=C1c2cccc(O)c2C(O)=C2C(=O)[C@]3(O)C(O)=C(C(N)=O)C(=O)C(N(C)C)C3C(O)C12 (some centres undefined) | x | x | x | 4µM* | x | x | x | x | x | x
CCN(CC)C(=O)/C(C#N)=C/c1cc(O)c(O)c([N+](=O)[O-])c1 | x | x | x | 6.7µM* | x | x | x | x | x | x
COc1ccc(-n2nc3c(N4CCC(C(=O)NCc5cccc(C)c5)CC4)nnc(C)c3c2C)cc1 | -13% | u | u | -19% | 27% | 2% | x | x | x | x
COc1ccc(/C=C2/SC(=S)N(CCC(=O)O)C2=O)cc1 | -9% | -5%[58.9 µM] | 22% | -13% | -12% | -18% | x | x | x | x
O=C(COC(=O)c1cccc2ccccc12)Nc1ncc(C(F)(F)F)cc1Cl | -4% | 1% | 0% | -4% | -9% | -6% | x | x | x | x
COc1ccc(NC(=O)Cn2c(=O)n(Cc3ccco3)c(=O)c3sc4ccccc4c32)cc1OC | -21% | 41% | 1% | -3% | -6% | x | x | x | x | x
Cc1cc(/C=C/c2ccnc3ccccc23)ccc1N | x | u | x | u | -13% | x | x | x | x | x

Screening results as filed in PubChem.
